Consider 29 compounds from PubChem BioAssay (NCATS).

Values joined by “and” are separate entries in the source; they are usually repeats but may differ in a detail not shown here. Equal entries are not always repeated. Records with an inconclusive call do not appear. Active and inactive are the calls of the source. Calls come from the whole dose curve; as a rule, active = well fitted curve in the direction sought with a large enough effect; inconclusive = small, poorly fitted or top-dose-only effect, or another doubt; inactive = no such curve, though single readings can be large; an effect the other way counts as inactive or inconclusive.

Assay [1] has as its target Cytochrome P450 3A7 (Homo sapiens) (UniProt P24462). The assay can be described thus: Cytochrome P450 family 3 subfamily A member 7 (CYP3A7) small molecule antagonists: luciferase biochemical qHTS assay (AID 1963596). Note: nearly all actives have a fitted effect of over 40% in size. The method, boiled down:
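Compounds were screened in qHTS format for interference with CYP3A7 turnover of a proluciferin substrate. Reactions ran 1 h at room temperature after NADPH regeneration solution was added, then luciferin product was detected by luminescence.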
(In general: qHTS replaces the single test concentration by a dilution series.)

Assay [2] can be described thus: Viability qHTS for spleen associated tyrosine kinase inhibitor (SYKi) naive MV4-11 cells (AID 1963823). Note: nearly all actives have a fitted effect of over 40% in size. A digest of the protocol: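 SYKi-naive MV4-11 AML cells, 500 per well, were exposed to library compounds for 72 hr at 37 C, 5% CO2. Viability was then read by CellTiter-Glo luminescence after 10 min at room temperature.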
Assay [3] in a line: Viability qHTS for spleen associated tyrosine kinase inhibitor (SYKi) drug resistant MV4-11 cells (AID 1963824). Note: nearly all actives have a fitted effect of over 35% in size. The method, boiled down:
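SYK-inhibitor-resistant MV4-11 AML cells were seeded at 500 per well onto compound and cultured 72 hours (37 °C, 5% CO2). CellTiter-Glo was then added, and after 10 min at room temperature, luminescence gave viability.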
Potency is the fitted concentration of half-maximal effect.

Cytochrome P450 3A7 (Homo sapiens), sequence (P24462 whole entry, looked up): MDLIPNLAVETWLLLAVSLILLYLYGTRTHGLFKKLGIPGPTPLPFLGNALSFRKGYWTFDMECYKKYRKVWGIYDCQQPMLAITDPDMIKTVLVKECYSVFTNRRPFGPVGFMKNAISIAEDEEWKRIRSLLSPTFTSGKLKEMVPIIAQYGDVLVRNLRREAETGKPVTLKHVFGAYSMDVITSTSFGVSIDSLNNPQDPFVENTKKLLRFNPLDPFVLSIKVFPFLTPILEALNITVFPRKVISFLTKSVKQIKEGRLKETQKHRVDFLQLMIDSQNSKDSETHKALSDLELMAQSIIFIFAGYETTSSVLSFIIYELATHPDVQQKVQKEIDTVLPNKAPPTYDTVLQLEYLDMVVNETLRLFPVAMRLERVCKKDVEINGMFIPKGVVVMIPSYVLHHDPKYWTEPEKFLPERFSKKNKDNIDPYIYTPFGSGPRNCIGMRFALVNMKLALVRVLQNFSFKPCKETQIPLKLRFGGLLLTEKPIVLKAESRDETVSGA

With `C=CC(=O)N1CCN(C(=O)c2cc(-c3cc(Cl)ccc3Cl)c(Cl)cc2OC)CC1`, the Potency result in assay [1] was “inactive”. Further, the values for the Potency in assay [2] and in assay [3] were 8.2 µM (active) and 6.51 µM (active), respectively.

Take `CCOC(=O)N1CCC(N2CCC[C@@H](NC(=O)c3ccccc3C)C2)CC1`: the Potency result in assay [1] is “inactive”. The Potency is 16.4 µM (active) in assay [2] and 14.6 µM (active) in assay [3].

On to `CNC(=O)c1cc(Oc2ccc3nc(N[C@@H]4CCCC[C@H]4O)sc3c2)ccn1`, for which the Potency entry in assay [1] was “inactive”. Moreover, the Potency is 13 µM (active) in assay [2] and 11.6 µM (active) in assay [3].

Regarding `CC1(C)CC(NC(=O)C(=O)Nc2ccc(Br)cc2)CC(C)(C)N1`, the Potency entry in assay [1] was “inactive”. The Potency in assay [2] was 3.26 µM (active); in assay [3], 2.59 µM (active).

For `CNC(=O)c1cnn(-c2nc(N)c3ncn([C@@H]4O[C@H](CO)[C@@H](O)[C@H]4O)c3n2)c1`, the Potency entry in assay [1], in assay [2] and in assay [3] was “inactive” in each case.

For the compound `O=c1[nH]c2cc(C(F)(F)F)c(N3CCOCC3)cc2n(CP(=O)(O)O)c1=O`, the Potency result in assay [1], in assay [2] and in assay [3] was “inactive” in each case.

Regarding `Nc1nc(O)c(C2=C3C(=Nc4ccccc43)C(=O)NCC2)[nH]1`, the Potency entry in assay [1] is “inactive”. Besides, the Potency in assay [2] was 0.461 µM (active); in assay [3] it was 1.16 µM (active).

Regarding `FC(F)(F)c1nnc2c(Sc3ccccc3)nc3ccc(Cl)cc3n12`, the Potency entry in assay [1] was “inactive”. Moreover, the results for the Potency in assay [2] and in assay [3] were 1.46 µM (active) and 0.731 µM (active), respectively.

In the case of `CC(C)C[C@@H](C(=O)N[C@@H](Cc1ccc(OCc2ccccc2)cc1)C(=O)NC(C)(C)C)N(C)Cc1ccc(C(C)(C)C)cc1`, the Potency entry in assay [1] and in assay [2] was “inactive” in each case. The Potency in assay [3] is 3.66 µM (active).

With `C[n+]1ccccc1/C=N/O`, the Potency result in assay [1], in assay [2] and in assay [3] was “inactive” throughout.

For the compound `CC(C)c1cccc(C(C)C)c1NC(=O)Nc1ccc(Sc2ccc([N+](=O)[O-])cc2)cc1`, the Potency entry in assay [1] was “inactive”. The Potency in assay [2] is 7.31 µM (active); in assay [3], 5.17 µM (active).

Take `O=C(NCC(O)CO)c1ccncc1Nc1ccc(I)cc1F` (configuration not stated): the Potency result in assay [1] is “inactive”. The Potency is 0.366 µM (active) in assay [2] and 0.164 µM (active) in assay [3].

Consider `O=C(O)CC1CCC(c2ccc(NC(=O)c3nnc(Nc4ccc(F)c(F)c4)o3)cc2)CC1` (configuration not stated), for which the Potency entry in assay [1], in assay [2] and in assay [3] was “inactive” throughout.

As for `CN[C@H](CNC(=O)N1CCC[C@@H]([C@@H](OCCNC(=O)OC)c2cccc(Cl)c2)C1)C[C@H]1CCCOC1`, the Potency result in assay [1], in assay [2] and in assay [3] was “inactive” throughout.

With `CN1CCN(c2nc(-c3ccc(C(=O)NC4(C(=O)NCC#N)CCCCC4)cc3)cs2)CC1`, the Potency result in assay [1], in assay [2] and in assay [3] was “inactive” in each case.

Turning to `Cn1ncnc1COc1nn2c(-c3cc(F)ccc3F)nnc2cc1C(C)(C)C`, the Potency in assay [1] is 4.47 µM (active). Also, the Potency result in assay [2] and in assay [3] was “inactive” throughout.

Take `COc1cc(C(=O)NC2CCN(C)CC2)ccc1Nc1ncc2c(n1)N(C1CCCC1)CC(F)(F)C(=O)N2C`: the Potency result in assay [1] is “inactive”. Moreover, the results for the Potency in assay [2] and in assay [3] were 0.0231 µM (active) and 0.0103 µM (active), respectively.

Consider `O=C(NCC1CCN(Cc2cccc(Cl)c2)CC1)[C@@H]1CCCN(c2ncnc3c2nc2n3CCCC2)C1`, for which, in assay [1], the Potency entry was “inactive”. Also, the Potency was 2.31 µM (active) in assay [2] and 10.3 µM (active) in assay [3].

As for `CN(C)C/C=C/C(=O)Nc1cccc(C(=O)Nc2ccc(Nc3nccc(-c4cccnc4)n3)cc2)c1`, the Potency result in assay [1] is “inactive”. The Potency was 0.184 µM (active) in assay [2] and 0.461 µM (active) in assay [3].

Take `COc1cc(CCc2cc(NC(=O)c3ccc(N4CC(C)NC(C)C4)cc3)n[nH]2)cc(OC)c1` (configuration not stated): the Potency entry in assay [1] is “inactive”. Besides, the Potency is 0.82 µM (active) in assay [2] and 1.03 µM (active) in assay [3].

In the case of `CCCCNC(=O)[C@@H]1Cc2ccccc2N1C(=O)[C@@H](N)CC`, the Potency result in assay [1], in assay [2] and in assay [3] was “inactive” each time.

Regarding `COc1ccc(C(=O)Nc2ncc(-c3ccc(C(=O)O)cc3)s2)cc1`, in assay [1], the Potency entry is “inactive”. Moreover, the Potency in assay [2] and in assay [3] was 0.461 µM (active) each time.

Regarding `Cn1cc(-c2cnc3ccc4ccc(CS(=O)(=O)NCc5ccccn5)cc4c(=O)c3c2)cn1`, the Potency entry in assay [1] was “inactive”. In addition, the Potency in assay [2] was 14.6 µM (active); in assay [3] it was 11.6 µM (active).

Consider `CCCCc1ccc(C(=O)Nc2cc(-c3ccc(Cl)cc3)nn2-c2ccc(Cl)cc2)cc1`, for which the Potency entry in assay [1], in assay [2] and in assay [3] was “inactive” throughout.

`CCOc1cc(C(C)(C)C)ccc1C1=NC(C)(c2ccc(Cl)cc2)C(C)(c2ccc(Cl)cc2)N1C(=O)N1CCN(CCCS(C)(=O)=O)CC1` (configuration not stated): the Potency is 2.82 µM (active) in assay [1], 10.3 µM (active) in assay [2] and 9.2 µM (active) in assay [3].

Take `O=c1[nH]c([C@@H]2CCCN2)nc2c1oc1ccc(Cl)cc12`: in assay [1], the Potency entry is “inactive”. Further, the Potency in assay [2] was 8.2 µM (active) and 16.6 µM (active); in assay [3] it was 16.4 µM (active).

As to `CCCc1cc2c(N3CCN(C4=NCC(C)(C)S4)CC3)ncnc2s1`, in assay [1], the Potency result is “inactive”. Moreover, the Potency in assay [2] was 8.2 µM (active); in assay [3], 5.8 µM (active).

As to `Nc1c(CC(=O)O)cccc1C(=O)c1ccc(Br)cc1`, the Potency result in assay [1], in assay [2] and in assay [3] was “inactive” throughout.

On to `O=C1N(CC2CCCCN2)CCN1c1ccccc1` (configuration not stated), for which the Potency entry in assay [1], in assay [2] and in assay [3] was “inactive” throughout.
